From PubChem
Most compounds without a hit are left out; they make up all but 6.6% or so of the library.
Bead autofluor: counter-screen for toxin protease inhibitors: compound fluorescence | 360,000 tested, 3.1% active | compound autofluorescence counterscreen, microsphere flow cytometry; hits give high values | fluorescence intensity (concentration not given with the values); in the data active = fluorescence intensity above about 16000; inconclusive = no clear call, values can overlap the other calls
BoNT F protease: inhibitors of Botulinum neurotoxin F light chain protease. inhibition, % at 10 µM. 360,000 tested, 0.22% active. Multiplex microsphere protease cleavage assay, flow cytometry; in the data active = inhibition above about 35%, passing the limit was not always enough; inconclusive = no clear call, values can overlap the other calls; note: plate controls were buffer without enzyme for full effect and enzyme alone for no effect
FBA Mtb inh: inhibits M. tuberculosis FBA enzyme | purified M. tuberculosis FBA, fluorescence read-out | 360,000 tested, 2.3% active | inhibition, % at 1 µM | P9WQA3; in the data active = inhibition above about 27%;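 note: 0% = vehicle and 100% = reference inhibitor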
Anthrax LF prot: anthrax lethal factor protease inhibition; multiplex microsphere protease cleavage assay, LF; 360,000 tested, 0.12% active; P15917; AID 588501; inhibition, % at 10 µM; note: plate controls were buffer without enzyme for full effect and enzyme alone for no effect
BoNT A protease: BoNT A light chain protease inhibition; multiplex microsphere protease substrate cleavage, flow cytometry; inhibition, % at 10 µM; 360,000 tested, 0.17% active; AID 588499; note: plate controls were buffer without enzyme for full effect and enzyme alone for no effect
GDH-TPI counter: counter-screen for M. tuberculosis FBA inhibitors: GDH-TPI coupled enzymes; GDH-TPI coupled enzyme counterscreen, NADH absorbance; inhibition, % at 4.8 µM; 360,000 tested, 1.2% active; in the data active = inhibition above about 30%;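 note: 0% = DMSO wells and 100% = wells lacking the enzyme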
Numbers without * were called inactive; ? = inconclusive; / = not tested or not shown; + = active, no number. Cut-off read from the data, not from the text of the source, unless noted: active = inhibition above about 30%; inconclusive = no clear call, values can overlap the other calls; inactive = below that.

SMILES	Bead autofluor	BoNT F protease	FBA Mtb inh	Anthrax LF prot	BoNT A protease	GDH-TPI counter
COc1ccc2cc(C(N)=O)/c(=N\NC(=O)c3ccccc3)oc2c1	2864	9	112*	-9	1	9
CN(C)C(=O)CSc1nnc(-c2ccc(S(=O)(=O)N3CCCC3)cc2)n1C	3290	-9	10	-2	0	4
Cc1ccc(N(C)S(=O)(=O)c2c(C)noc2/C=C/N(C)C)cc1	5182	1	4	2	2	34*
COc1ccc(-c2cc3nc4n(c(=O)c3s2)CCCCC4)cc1	6420	-1	+	-8	0	24
COc1ccc(-n2c(N)c(C(=O)NCc3ccco3)sc2=S)cc1	3970	1	-11	-1	0	-1
CCCCNC(=O)CCC(=O)Nc1ncc(-c2ccc(C)cc2)n1C	20268*	-1	1	0	?	-5
O=C(NCc1cccnc1)c1ccc(=O)oc1	9547	-3	-1	-12	-1	43*
COc1ccc(CC(NC(C)=O)C(=O)NC2CCN(C(=O)Nc3ccccc3Cl)CC2)cc1OC (stereo not drawn)	4418	-14	0	2	-1	-5
CC(=O)c1ccc(N2CCN(S(=O)(=O)c3cn(C)c(C)n3)CC2)cc1	4799	-10	0	-8	-1	16
CC(C)C(C)(C#N)NC(=O)CSc1nc2scc(-c3ccc(F)cc3)c2c(=O)n1Cc1ccccc1 (stereo not drawn)	2611	-3	-1	-1	0	7
CN(C)c1ccc(/C=N/NC(=O)CCc2nc3ccccc3[nH]2)cc1	4401	-6	26	-4	0	24
COc1ccccc1NS(=O)(=O)c1cccc(NS(=O)(=O)c2cc(C(=O)O)ccc2Cl)c1	3854	-6	2	0	1	19
COc1ccc(-c2cn3c(C)c(C(=O)N4CCN(c5ccccc5F)CC4)sc3n2)cc1	5024	-1	0	-13	0	2
CCOc1ccc(N/C=C/C(=O)c2ccc(C)cc2)c([N+](=O)[O-])c1	2449	2	-1	1	0	-8
CCCN(CCC)C(=O)CC(c1ccc(F)cc1)c1ccco1 (stereo not drawn)	3271	3	-2	-4	1	12
COc1ccc(F)cc1S(=O)(=O)N1CCN(c2ccccn2)CC1	3792	?	3	8	-1	-2
c1ccc(N2CCN(c3c4c(nc5ncnn35)CCC4)CC2)cc1	21815*	6	4	-1	3	5
CCOC(=O)c1c(C)[nH]c(C(=O)COC(=O)c2oc3ccc(OC)cc3c2C)c1C	9827	-1	7	-2	-1	-1
NC(=S)N/N=C/c1c(O)ccc2ccccc12	3525	-10	-3	-1	-2	32*
CCOC(=O)c1cnc2c(C)cccc2c1NCc1ccco1	8347	-11	10	-5	-2	8
C=C(C)Cn1c2ccc(NC(=O)CCOCC)cc2c(=O)n1C	3674	8	+	1	0	-5
O=C(CCC1CCCCC1)NNC(=O)NC12CC3CC(CC(C3)C1)C2	23967*	0	1	0	?	-2
CCCc1cc(=O)oc2cc(OC(=O)CN3C(=O)NC4(CCCC4)C3=O)ccc12	4343	1	+	7	6	16
C/C(=N\NC(=O)c1ccncc1)c1cc2ccccc2oc1=O	2187	-1	-2	0	0	2
CN1CCN(C(=O)c2ccc3ccccc3c2)CC1	23924*	3	2	1	0	4
COC(=O)c1ccc(C(=O)OC)nc1	4086	35*	-6	-5	1	1
Cc1ccc(C(=O)C[n+]2cccc3ccccc32)cc1	5828	53*	6	16	11	13
COC(=O)c1nc(-c2ccccc2)oc1N(C)C	?	0	173*	-11	?	19
CCOC(=O)Cn1cc(C=C2C(=O)N(C)C(=O)N(C)C2=O)c2ccccc21	3338	40*	4	22	-1	4
O=C1C2ON(c3ccccc3)C(c3ccncc3)C2C(=O)N1c1ccc(Br)cc1 (stereo not drawn)	20513*	-1	-6	2	?	0
